# From PubChem BioAssay AID624331 (National Center for Advancing Translational Sciences (NCATS), 2012)
# Records with an inconclusive call do not appear. Activity calls are given as the source filed them. Calls follow the shape of the dose curve; as a rule, active = well fitted activation curve with a large enough effect; inconclusive = small, poorly fitted or top-dose-only effect; inactive = no such curve, though single readings can be large or run the other way.
# Test: qHTS assay for re-activators of p53 using a Luc reporter: Hit Validation with no p53 Expressed
# Settings: p53-null cells, luciferase reporter counter-screen; series mostly up to 46.1 µM
# Excerpt: The p53 tumor suppressor plays a key role in suppression of tumorigenesis and in human carcinogenesis. It is frequently found inactivated in human cancers, mainly by point mutation. These point mutations are found in a wide variety of human cancers and a majority of them affect the DNA binding domain of the protein. The point mutations either alter native p53 conformation or abolish DNA contact. Additionally, cancer cells with p53 mutations are more resistant to chemo-radiation therapies.
# This counter screen was run against the hits identified from the primary screen. It uses a cell line that was not transfected with p53. Compounds that show activity in this counter screen show unspecific activation of the assay system and are excluded from further consideration.
# NIH Chemical Genomics Center [NCGC]
# NIH Molecular Libraries Probe Production Centers Network [MLPCN]
# Assay Provider (PI): Yi Sung, University of Michigan at Ann Arbor
# 5ul of 1000 cells per well are dispensed in all wells except column 4, into white solid-bottom TC-treated Kalypsys plates. The cells are kept in Opti-MEM and supplemented with 10% FBS and dispensed using a Multidrop (Thermo). Then using the Kalypsys pin-tool, 23nl of compounds are pinned. The compounds are starting concentration at 10mM, with 1:5 dilution, 4 points, and the control compound nocodazole is pinned in column 1 at 25mM, 1:3 dilution, in duplicate, 25mM nocodazole is pinned in column 2. Please note, all concentrations are working concentrations. 5ul of 1pM purified luciferase enzyme is dispensed using the Kalypsys dispenser in column 4. Plates are incubated for 24 hrs at 37 deg C, 5% CO2, and 95% humidity. Then 4ul of the detection reagent Amplite (ABD Bioquest) is added using the Kalypsys dispenser. Plates are incubated for 10 min at ambient room temperature and are then read on the ViewLux (Perkin Elmer) using a clear filter for a luminescent read-out.
row,Structure (SMILES),outcome
1,O=C(N/N=C/c1c(O)n(Cc2ccccc2)c(=O)[nH]c1=O)c1ccccc1,inactive
2,C=C(C)C(Cc1c(OC)ccc(C(=O)/C=C/c2ccc(O)cc2)c1O)OO (configuration not stated),inactive
3,N#Cc1cc2c(nc1SCC(=O)Nc1cc(Cl)ccc1Cl)C1CCN2CC1,inactive
4,CC1CCCCC1NC1CCN(C)CC1 (configuration not stated),inactive
5,CN(C)P(=O)(C(Cl)=C(N1CCCCC1)N1CCCCC1)N(C)C,inactive
6,N=C1c2ccccc2CN1CC(=O)c1ccccc1,inactive
7,CCCCCCOc1ccc(CN2CCN(C)CC2)cc1,inactive
8,COC(=O)C1=C(c2ccc(F)cc2OCc2ccccc2)C[C@@H]2CC[C@H]1N2C(=O)NCCOc1ccc(OC)cc1,inactive
9,Nc1ccccc1N=Cc1c(O)n(CCC2=CCCCC2)c(=O)[nH]c1=O,inactive
10,COC(=O)C1=C(c2cccc(C#N)c2)C[C@@H]2CC[C@H]1N2C(=O)NC1CC1,inactive
11,Nc1c(C(=O)NCc2ccco2)c2nc3ccccc3nc2n1Cc1ccc(F)cc1,inactive
12,O=C(N/N=C/c1c(O)n(C2CC2)c(=S)[nH]c1=O)c1ccccc1,inactive
13,O=C(c1cc2c(s1)CCCC2)N1CCC2(CC1)OCCO2,inactive
14,Cc1cc(N2C(=O)C3CCCN3C2c2sccc2C)no1 (configuration not stated),inactive
15,COc1ccc(CN2CCNCC2)cc1,inactive
16,N#Cc1cc2c(nc1SCC(=O)Nc1ccc(Cl)cc1)C1CCN2CC1,inactive
17,COc1ccc(NC(=O)C2C3CCC(O3)C2C(=O)O)c(OC)c1 (configuration not stated),inactive
